Compound activity from PubChem.
The list is not random: actives were taken first. Their share in the collection is about 17%.
TDP1 cell noCPT: qHTS for Inhibitors of human tyrosyl-DNA phosphodiesterase 1 (TDP1): qHTS in cells in absence of CPT; 420,000 compounds, 15% hits; AID 686978, 2013; Potency, µM (doses to about 46.2 µM), without a hit: at the top dose activity change, negative = growth inhibition, hits mostly inhibitors; DT40 Tdp1-/- hTDP1 cells, no CPT, ATP luminescence, 48 h; also: % is scaled to controls: 0 for no effect and ±100 for the full control effect; nearly all actives have a fitted effect of over 55% in size
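DT40 Tdp1-/-;hTDP1 cells, no CPT (DMSO vehicle only), 400 cells/well; compounds pin-transferred; ≥48 hr, 37 °C; CellTiter-Glo 30 min RT dark, luminescence read.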
TDP1 cell CPT: growth inhibition of DT40 Tdp1-/-;hTDP1 cells with camptothecin (screen for TDP1 inhibitors); chicken DT40 Tdp1-/-;hTDP1 cells + 20 nM CPT, ATP luminescence, 48 h; Potency, µM (doses to about 46.2 µM), inactives show at the top dose activity change, negative = growth inhibition, most hits filed as inhibitors; 420,000 compounds, 12% hits; AID 686979; also: % is scaled to controls: 0 for no effect and ±100 for the full control effect; nearly all actives have a fitted effect of over 55% in size
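Chicken DT40 Tdp1-/- cells complemented with human TDP1, 400 cells/well, exposed to compounds plus 20 nM camptothecin for at least 48 h at 37 C; viability read as ATP content by CellTiter-Glo luminescence.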
ClpP mod: qHTS Assay for Activators of ClpP. ATP-dependent Clp protease proteolytic subunit (Bacillus subtilis (strain 168)), P80244. purified B. subtilis ClpP, FRET peptide cleavage, 20 min. Potency, µM (series often up to 57.5 µM), for inactives: at the highest dose activity change, negative = active. 340,000 compounds, 1.9% hits; active = well fitted falling curve with a large enough effect; inconclusive = small, poorly fitted or top-dose-only effect; inactive = no such curve, though single readings can be large or run the other way; also: the source files actives as falling curves though it sought activators and does not explain the sign; nearly all actives have a fitted effect of over 65% in size
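Purified B. subtilis ClpP, 10 microg/mL final in Tris/HCl pH8 with KCl, BSA, glycerol and Tween-20, cleaved an Abz/nitrotyrosine-quenched decapeptide. Fluorescence (ex 320, em 430) was read at 0 and 20 min at room temperature. Delta was normalized to 5.8 microM ADEP and DMSO/no-enzyme controls.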
TDP1 inh: TDP1 (human) enzyme inhibition; 350,000 compounds, 0.28% hits; Q9NUW8; recombinant TDP1, AlphaScreen DNA substrate cleavage; Potency, µM (highest dose often 130 µM), for inactives: at the top dose activity change, negative = inhibition, actives largely listed as inhibitors; also: % is scaled to controls: 0 for no effect and ±100 for the full control effect; nearly all actives have a fitted effect of over 40% in size
Target sequence (Q9NUW8 whole entry, looked up): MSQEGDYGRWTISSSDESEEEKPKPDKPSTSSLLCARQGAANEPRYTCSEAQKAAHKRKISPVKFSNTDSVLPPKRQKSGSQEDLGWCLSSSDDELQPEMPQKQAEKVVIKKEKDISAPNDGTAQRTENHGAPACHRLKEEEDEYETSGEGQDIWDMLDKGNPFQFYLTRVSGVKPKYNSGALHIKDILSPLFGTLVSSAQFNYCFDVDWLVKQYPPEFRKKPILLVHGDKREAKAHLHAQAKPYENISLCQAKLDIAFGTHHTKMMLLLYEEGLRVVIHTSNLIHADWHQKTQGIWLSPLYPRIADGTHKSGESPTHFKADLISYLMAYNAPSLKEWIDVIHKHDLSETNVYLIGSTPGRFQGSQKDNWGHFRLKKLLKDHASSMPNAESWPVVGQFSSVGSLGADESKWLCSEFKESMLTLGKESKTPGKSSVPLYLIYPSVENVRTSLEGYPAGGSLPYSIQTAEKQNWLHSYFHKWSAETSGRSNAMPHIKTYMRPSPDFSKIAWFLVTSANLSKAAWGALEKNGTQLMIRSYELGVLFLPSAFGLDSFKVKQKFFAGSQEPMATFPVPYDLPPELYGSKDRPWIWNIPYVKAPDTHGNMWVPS
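Recombinant human Tdp1 (E. coli-expressed, 1 nM final) preincubated with compounds 15 min at room temperature, then 5'-biotin/3'-phosphotyrosine-FITC DNA substrate (15 nM final) added for 5 min. AlphaScreen beads (10 ug/ml final) added 10 min; cleavage lowers signal.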
Active calls of the source: *; ? = inconclusive; / = no result given; [ ] = dose if it differs, or a comment. Unless noted, calls follow the shape of the dose curve; as a rule, active = well fitted curve in the direction sought with a large enough effect; inconclusive = small, poorly fitted or top-dose-only effect, or another doubt; inactive = no such curve, though single readings can be large; an effect the other way counts as inactive or inconclusive. Potency is read from the fitted curve at half-maximal effect.

SMILES | TDP1 cell noCPT | TDP1 cell CPT | ClpP mod | TDP1 inh
Cc1ccc(C)c(OCCC(=O)N2CCN(S(=O)(=O)c3ccc([N+](=O)[O-])cc3)CC2)c1 | ? | ? | -1% | 3%
COc1cc2cc(-c3ccc(OC)c(OC)c3C)nc(N)c2cc1OC | 5.8µM* | 5.2µM* | / | /
c1ccc(C[n+]2cccc(-c3ccccc3)c2)cc1 | 8.2µM* | 8.2µM* | -5% | 0%
CCC(C)[C@@H]1NC(=O)N(CCCN2CCCC2=O)C1=O (stereo partly drawn) | -8% | 27% | -5% | /
O=c1c(S(=O)(=O)c2ccccc2)cn(Cc2cccc(F)c2)c2cc(N3CCOCC3)c(F)cc12 | 23µM* | ? | 28µM* | -7%
CC(=O)Nc1nc(-c2cc([N+](=O)[O-])cs2)cs1 | ? | -8% | -3% | -7%
COc1ccccc1-c1cccc(-c2nc(C(=O)Nc3nccs3)cc3c2[C@@H](CCO)N(C(=O)CC2CC2)C3)c1 | 12µM* | 18µM* | -9% | /
COc1ccc(C2=C(c3ccccc3)OC(OC)c3cc(F)ccc32)cn1 (stereo not drawn) | ? | -22% | -8% | /
COc1ccccc1-c1nnc(Nc2nc3c(OC)cccc3s2)o1 | 0.73µM* | 0.92µM* | 35µM* | 12%[56.1 µM]
CSc1ccccc1OCc1cc(C(=O)NC(C)c2cnn(C)c2)no1 (stereo not drawn) | ? | ? | 28µM* | -1%
COc1ccc(NC(=O)C2CCCCN2N)cc1OC (stereo not drawn) | 18µM* | ? | 0% | 7%
COC(=O)C1=CN(c2ccc(OC)cc2OC)C(N)=C(C#N)C1c1cccc([N+](=O)[O-])c1 (stereo not drawn) | 0.33µM* | 0.37µM* | 1% | /
CC(C)C(NC(=O)c1ccc(C(C)(C)C)cc1)C(=O)NCC(c1ccccc1)N(C)C (stereo not drawn) | 21µM* | ? | 1% | 5%
O=C(CCCc1nc(-c2ccccc2)no1)Nc1cccnc1 | ? | ? | -5% | 3%
Cc1sc2nc(CSCC(=O)N(CCC#N)c3ccccc3F)[nH]c(=O)c2c1C | -9% | ? | -2% | 2%
COc1ccccc1Cn1cnc2cccnc21 | 7% | -20% | -2% | 2%
c1ccc2c(c1)CC1(CCCCC1)n1nnnc1-2 | 23µM* | 15µM* | 0% | 2%
C/C(=N\NC(=O)C1CC1)c1ccccc1Br | 0% | -16% | 1% | 2%
O=C1C2C3C=CC(C4CC34)C2C(=O)N1/N=C/c1cccs1 (stereo not drawn) | ? | -18% | -1% | -3%
COc1cc(CC(=O)OCC(=O)NC2CCCC2)cc(OC)c1OC | 14% | -7% | 0% | 2%
CCCc1cc(-c2nc(-c3ccc(Cl)cc3)cs2)ccn1 | 18µM* | 18µM* | -24% | -5%
O=C(COC(=O)CCC(=O)c1cccs1)NC1CCCCC1 | 20% | 0% | -1% | 2%
COc1cc(S(=O)(=O)N(Cc2ccc(C)cc2)C2CCCCC2)ccc1-n1cnnn1 | 23µM* | ? | 1% | 0%
C=C1NN(C(C)C(=O)O)C(=O)N1c1ccc(OCc2ccccc2)cc1 (stereo not drawn) | -10% | -23% | -1% | /
O=C(NCc1cccc(Cl)c1)c1ccc(-n2ccnc2)c2ccoc12 | ? | ? | -9% | /
SMILES | TDP1 cell noCPT | TDP1 cell CPT | ClpP mod | TDP1 inh
CCOC(=O)c1ccc(N2C(=O)c3n[nH]c(-c4ccco4)c3C2c2ccc(O)c(OCC)c2)cc1 (stereo not drawn) | 15µM* | 16µM* | -4% | 7%
Cc1ccc(Cn2c(SCc3ccc(C(=O)N4CCCCCC4)cc3)nc3ccncc32)cc1 | 21µM* | ? | -6% | 0%
COc1ccccc1-n1cc(CN2CCOc3ccc(CN4C[C@@H](C)O[C@@H](C)C4)cc3C2)cn1 | ? | -11%[9.04 µM] | / | /
Cc1ccc(S(=O)(=O)N(CC(=O)N=Nc2c(O)[nH]c3ccccc23)c2ccc(C)c(C)c2)cc1 | 21µM* | 18µM* | -2% | 11%
CCOC(=O)c1sc2ccccc2c1S(=O)(=O)Nc1ccc(CC)cc1 | 23µM* | ? | -2% | 2%
COC(=O)C[C@H]1C[C@H]2c3cc(NS(=O)(=O)c4ccc(OC)cc4)ccc3O[C@H]2[C@H](CO)O1 | ? | ? | -1% | /
Cc1ccccc1CNC(=O)C1CCN(c2nnc(C)c3c(C)n(-c4ccccc4)nc23)CC1 | ? | ? | -17% | 3%
COc1ccc(CN(C)C[C@H]2Oc3c(NC(=O)Nc4ccccc4)cccc3C(=O)N([C@H](C)CO)C[C@@H]2C)cc1 | 29µM* | 16µM* | 3% | 4%
CSc1nn(Cc2ccc(F)cc2)c(N)c1S(=O)(=O)c1ccc(Cl)cc1 | 16µM* | ? | -2% | 3%
O=C(Nc1ccc(F)c(Cl)c1)c1csc(COCCO)n1 | -24% | -26% | 2% | /
CCc1nn2c(=O)cc(COC(=O)c3ccccc3)nc2s1 | -2% | -15% | 2% | 5%
CC(C#N)(NC(=O)COC(=O)c1ccccc1NCCO)C1CC1 (stereo not drawn) | -5% | 9% | 25µM* | /
Cc1occc1C(=O)N1CCCC(CCC(=O)NCc2ccc(F)c(F)c2)C1 (stereo not drawn) | 21µM* | ? | 0% | /
CC(C)c1ccc(C(=O)Nc2ccc(S(=O)(=O)NC3=NCCCCC3)cc2)cc1 | 23µM* | 16µM* | -5% | /
O=C(C1=C[C@H](c2coc3ccccc3c2=O)C[C@H](OCc2ccc(CO)cc2)O1)N1CCN(Cc2ccc3c(c2)OCO3)CC1 | 7.3µM* | 7.3µM* | -4% | 4%
Cc1cc(C)cc(N2C(=O)CC(Cn3nc(C)cc3C)C2=O)c1 (stereo not drawn) | -19% | ? | / | 1%
CCC[C@@H]1C[C@@]1(CCC)C(NC(=O)c1ccccc1)c1cccc(Cl)c1 (stereo partly drawn) | / | / | / | 9%
CC(C)c1cc(N2CCN(C(=O)c3ccco3)CC2)n2c(nc3ccccc32)c1C#N | 21µM* | 15µM* | ? | 4%
CCn1c(C(=O)OC)cc2c1ccn2-c1ccc(F)cc1 | 13µM* | 18µM* | ? | 9%
